Screens: PubChem, National Center for Advancing Translational Sciences (NCATS)
Shiga toxin inh – blocks Shiga toxin action in Vero cells. Vero cells, Shiga toxin protein synthesis inhibition reporter. actives 9.2% (n = 290,000). inhibition, % at 38.7 µM; in the data active = inhibition mostly above about 28%, no sharp cut-off; inactive = mostly below about 43%
Pf growth 48h – inhibits P. falciparum growth in the first generation, 48 h | P. falciparum luciferase growth in erythrocytes, 48 h | Potency, µM (highest dose often 28.7 µM), hits mostly inhibitors | actives 5.9% (n = 310,000)
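Parasite viability was followed by luminescence of a genomically integrated firefly luciferase. Cultures held 0.1% parasitemia at 2% hematocrit (final), incubated under 5% CO2 at 37 C.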
CHX counter – affects cycloheximide protein synthesis inhibition readout, counter-screen | cell reporter, cycloheximide protein synthesis inhibition counterscreen | max response, % | actives 12% (n = 300,000) | AID 2314; in the data active = max response mostly above about 13%, no sharp cut-off; inactive = mostly below about 14%; note: read at 38.3 µM for the half of the compounds with a filed dose
Pf growth 96h – P. falciparum growth inhibition at 96 hour, primary screen for plastid delayed-death inhibitors; P. falciparum luciferase reporter growth, 96 h; Potency, µM (doses to about 28.7 µM), usual class: inhibitors; actives 6.9% (n = 320,000)
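Cell-based qHTS: luciferase-tagged P. falciparum in erythrocytes (2% hematocrit, 0.05% parasitemia final) incubated with compounds for 96 hours, 37 C, 5% CO2; luciferase detection reagent then added and luminescence measured.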
Each line names hits and unclear results; the compound was inactive in the other large screens; ! = a repeat was not active. Shown are actives, neighbours in structure and some others; about 21% of the full set was active somewhere. Unless noted, calls come from the whole dose curve; as a rule, active = well fitted inhibition curve with a large enough effect; inconclusive = small, poorly fitted or top-dose-only effect, or another doubt; inactive = no such curve, though single readings can be large or run the other way.

CCOC(=O)N1CCN(CC(=O)Nc2ccc(F)c(F)c2)CC1	none
CCn1ncc(/C=N/N=C2\CCC3C4CCc5cc(O)ccc5C4CCC23C)c1C (stereo not given)	Pf growth 96h 1.65µM (no result: Pf growth 48h)
CCN(CC)S(=O)(=O)c1cccc(N=Nc2c(O)c3ccccc3oc2=O)c1	none
O=C(OCC(=O)N1CCN(C(=O)c2ccco2)CC1)c1ccccc1OCc1ccccc1	Pf growth 96h 12µM
O=C(N/N=C/C=C/c1ccc2c(c1)OCO2)c1ccc([N+](=O)[O-])cc1	none (no result: Pf growth 48h)
CCC(=N\NC(=O)COc1ccccc1OC)/C(CC)=N/NC(=O)COc1ccccc1OC	Pf growth 48h 9.3µM, Pf growth 96h inconclusive (no result: Shiga toxin inh, CHX counter)
O=C(Cc1ccc(Cl)cc1)Nc1ccc(NC(=O)c2ccccc2)cc1	none
CC(C)CN(CCCNC(=O)CN1C(=O)COc2ccc(S(=O)(=O)N3CCCC3)cc21)CC(C)C	Pf growth 48h 11.7µM, Pf growth 96h inconclusive
Cc1ccc(/C=N/Nc2nnc(Cl)c3ccccc23)cc1	Shiga toxin inh 46.3, CHX counter 46.4
O=C(CCCn1c(=O)oc2ccccc21)N1CCc2ccccc2C1	Shiga toxin inh 37.9, CHX counter 26.6, Pf growth 96h inconclusive
COc1cc(OC)c(N(C)S(=O)(=O)c2cccc(C(=O)OCC(=O)c3c[nH]c4ccccc34)c2)cc1Cl	Pf growth 48h 1.85µM, Pf growth 96h inconclusive
Oc1ccc(/C=N/Nc2ccnc3cc(Cl)ccc23)c(O)c1O	Pf growth 48h inconclusive, Pf growth 96h inconclusive
CC(C[N+](C)(C)C)OC(=O)C1(c2ccccc2)CCCC1 (stereo not given)	Pf growth 48h 10.4µM, Pf growth 96h inconclusive
Cc1ccc(/C=N/Nc2nc(C(C)(C)C)cs2)o1	Shiga toxin inh 92.9, Pf growth 48h inconclusive, CHX counter 45.7
COc1ccc(N2CCN(Cc3cc4c(cc3O)CCC4)CC2)cc1	Pf growth 48h 1.7µM (no result: Pf growth 96h)
COc1ccc(OCC(=O)NCC(c2ccc(OC)cc2)N2CCCCC2)cc1 (stereo not given)	Pf growth 48h inconclusive
COc1cccc(CN2C[C@]34C=C[C@@H](C[C@@H]3S2(=O)=O)O4)c1	none
CNC(=O)C1CC(=O)N(c2ccc(OCC(=O)Nc3ccc(OC)cc3)cc2)C1 (stereo not given)	Pf growth 96h inconclusive (no result: Shiga toxin inh, CHX counter)
Cc1cc(C)cc(OC(=O)COc2ccccc2C)c1	Pf growth 96h inconclusive
COCCCNC(=O)/C=C1\Sc2ccccc2N(Cc2ccccc2F)C1=O	CHX counter 31.6
COc1ccc(NC(=O)c2ccc(-c3ccc([N+](=O)[O-])cc3)o2)cc1	none
c1ccc2c(c1)ncc1cccn12	none (no result: Pf growth 48h)
CCn1c(-c2ccccc2Cl)nn(CC(=O)Nc2cc(Cl)ccc2Cl)c1=S	Pf growth 48h inconclusive, Pf growth 96h 10.4µM
C=CCSc1nnc(CNC(=O)c2ccc(Cl)cc2)n1CC	none
CCOC(=O)Cc1nc2cc(Cl)ccc2o1	none
Cc1n[nH]c(=S)n1-c1ccc(Cl)cc1	Pf growth 96h 5.86µM
Cn1ncc(Cl)c1C(=O)NCC1CCCO1 (stereo not given)	none
COc1ccc(NC(=O)CCc2nnc3ccc(N4CCC(C)CC4)nn23)cc1OC	Pf growth 96h 4.1µM
CC1CCCN(S(=O)(=O)c2ccc(CN3C(=O)c4cccnc4C3=O)cc2)C1 (stereo not given)	Pf growth 96h inconclusive
Cc1ccc(C)c(SCC(=O)NC(=O)Nc2ccc3c(c2)OCCO3)c1	none
COc1ccc(N(C(=O)CSCC(=O)Nc2cc(C)on2)C(C(=O)NC2CCCCC2)c2ccc(O)c(O)c2)cc1 (stereo not given)	Pf growth 96h 2.62µM
Cc1ccc(C(=O)NCCC(=O)Nc2ccccc2C)cc1	none
CCCOc1ccc(N2C(=O)CC(N3CCN(CCN=CC4=C(O)CC(C)(C)CC4=O)CC3)C2=O)cc1 (stereo not given)	none
O=C(Nc1nnc(-c2ccc(Br)cc2)o1)c1cccc(N2C(=O)CCC2=O)c1	none (no result: Shiga toxin inh, CHX counter)
COc1ccc(CCNC2CC(=O)N(CCc3ccc(OC)c(OC)c3)C2=O)cc1 (stereo not given)	Pf growth 96h 4.7µM (no result: Pf growth 48h)
CCOc1cccc(C(=O)Nc2nccs2)c1	Shiga toxin inh 68.8, CHX counter 30.2
CCN(CC)c1ccc(/C=N/NC(=O)C2CC2)cc1	Shiga toxin inh 80, Pf growth 48h inconclusive, CHX counter 48
COc1cc(OC)cc(-c2cc3ccc(OC)cc3cn2)c1	none (no result: Shiga toxin inh, CHX counter)
Cc1ccc(-c2cc(N)n(Cc3ccc(Cl)cc3)n2)cc1	Pf growth 96h inconclusive
COCCn1c(-c2ccccc2)nc2c(c(=O)c3ccccc3n2C)c1=O	Pf growth 48h inconclusive, Pf growth 96h 14.7µM
c1ccc(C(c2ccccc2)N2CCN(c3ccc4ccccc4n3)CC2)cc1	none
CCOC(=O)c1c(C)n(C)c2ccc(OC)c(NC(=O)CCN3CCC(Cc4ccccc4)CC3)c12	Pf growth 48h inconclusive, Pf growth 96h inconclusive
CCOc1ccc(NC(=O)c2ccc(NC(=S)NC3CCCCC3)cc2)cc1	Pf growth 48h inconclusive, CHX counter 23.7, Pf growth 96h inconclusive
O=C(OCC(=O)N1CCOCC1)c1ccccc1OCc1ccccc1	none (no result: Shiga toxin inh, CHX counter)
Cc1ccc(C(C(=O)NC2CCCC2)N(C(=O)CCC(=O)Nc2cc(C)on2)c2ccccc2)cc1 (stereo not given)	none
CCOCCCNC(=O)C1CCN(S(=O)(=O)c2ccc3nc4c(c(C(=O)O)c3c2)CCCCC4)CC1	none
Cc1cc(C)c(NC(=S)N(CCN(C)C)Cc2cccs2)c(C)c1	Pf growth 96h 3.29µM
CC(C(=O)Nc1ccc2c(c1)OCCO2)n1nnc(-c2ccccc2)n1 (stereo not given)	Pf growth 96h inconclusive
O=C(Cn1c(=O)oc2cc(S(=O)(=O)N3CCc4ccccc43)ccc21)NC1CCCC1	Pf growth 96h inconclusive (no result: Pf growth 48h)
CCOP(=O)(c1ccc(N(C)C)cc1)C(O)c1ccccc1 (stereo not given)	Pf growth 48h 11.7µM (no result: Pf growth 96h)
O=c1oc2ccccc2n1Cc1ccccc1Cl	Pf growth 96h 4.7µM
Cn1cc(CN2CCCC(C(=O)c3nccn3C)C2)c(-c2cccc(Cl)c2)n1 (stereo not given)	Pf growth 96h inconclusive
O=C1c2cccnc2C(=O)N1Cc1ccc(Cl)cc1	Pf growth 96h 1.65µM
CCOC(=O)N1CCN(C(=O)/C(=C/c2cccc3ccccc23)NC(=O)c2ccc(OC)cc2)CC1	Pf growth 48h 13µM, CHX counter 17, Pf growth 96h 9.3µM
O=c1c(N2CCCCC2)coc2ccccc12	CHX counter 19.9
COC(CN(C)C(C(=O)NC1CCCCC1)c1ccccc1)OC (stereo not given)	none
C/C(=N\NC(=O)c1nn(C)cc1Br)c1cccc(NC(=O)C(C)(C)C)c1	Shiga toxin inh 98, Pf growth 48h inconclusive, CHX counter 32, Pf growth 96h inconclusive
CCOC(=O)C1CCCN(CC(O)COCc2ccccc2OC)C1 (stereo not given)	Pf growth 48h inconclusive, Pf growth 96h inconclusive
Cn1c(=O)c2c(nc(CN3CCN(Cc4ccccc4)CC3)n2Cc2ccc(F)cc2)n(C)c1=O	Pf growth 48h 7.4µM, Pf growth 96h inconclusive
O=C1C2C3C=CC(C2C(=O)N1CCO)C1C(=O)N(CCO)C(=O)C31 (stereo not given)	none (no result: Pf growth 48h)
O=C(CSc1ccc([N+](=O)[O-])cn1)Nc1ccc2[nH]c(=O)[nH]c2c1	Pf growth 96h 4.65µM
CC1CCCCN1C(=O)Cn1cc(C=C2C(=O)N(C)C(=O)N(C)C2=O)c2ccccc21 (stereo not given)	none
O=C/C(=C\Nc1ccccn1)c1nc2cc(Cl)ccc2o1	Shiga toxin inh 63.1, Pf growth 48h inconclusive, CHX counter 47.2, Pf growth 96h inconclusive
CC(=O)Oc1ccc(NC(=O)Cc2ccccc2)cc1	none (no result: Pf growth 96h)
CCN(CC)c1ccc(/C=N/NC(=O)Nc2nonc2N)cc1	Shiga toxin inh 66, CHX counter 57
